# Assay outcomes from PubChem.
# BAZ2B block: BAZ2B (human) inhibition; Potency, µM (titrated, usually from 114 µM), for inactives: at the top dose activity change, negative = inhibition, actives largely listed as inhibitors; AlphaScreen BAZ2B-H3K14Ac peptide displacement; 360,000 compounds, 4.4% hits; AID 504333; also: % is scaled to controls: 0 for no effect and ±100 for the full control effect; nearly all actives have a fitted effect of over 60% in size
#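 BAZ2B 50 nM plus b-H3(5-23)K14Ac 50 nM, PBS pH 7.4/0.01% Tween-20, 30 min RT; compound added (max 110 uM), 30 min RT; streptavidin donor/Ni-chelate acceptor beads 10 ug/mL final, 20 min dark; AlphaScreen read.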
# HP1b binding inh: blocks HP1-beta chromodomain binding to methylated histone tails | P83916 | AlphaScreen HP1-beta / biotin-H3K9me3 peptide binding | Potency, µM (doses to about 114 µM), inactives show at the highest dose activity change, negative = inhibition, hits mostly inhibitors | 390,000 compounds, 0.56% hits | AID 540317; also: nearly all actives have a fitted effect of over 70% in size
#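 Compound inhibition of the preformed complex between 50 nM HP1-beta and 50 nM biotinylated H3K9me3 peptide was read by AlphaScreen. Buffer was PBS pH 7.4 with 0.01% Tween-20. Incubations ran 30 min at room temperature, with 10 ug/mL donor/acceptor beads.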
# G9a inh: blocks human histone lysine methyltransferase G9a; Potency, µM (titrated, usually from 102 µM), for the others: top-dose activity, negative = inhibition, usual class: inhibitors; 350,000 compounds, 8.8% hits; G9a H3K9 monomethylation, AlphaScreen, 2 h; AID 504332; also: % is scaled to controls: 0 for no effect and ±100 for the full control effect; nearly all actives have a fitted effect of over 75% in size
#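 Step 1: enzyme (final 20 nM) with compound, 15 min RT. Step 2: substrate peptide 500 nM and SAM 20 uM, 2 h RT. Step 3: anti-H3K9me1 antibody and AlphaScreen beads, 10 min, then plate read.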
# JMJD2A Tudor inh: blocks the human JMJD2A Tudor domain | O75164 | AlphaScreen JMJD2A-Tudor / H3K4me3 peptide binding | Potency, µM (doses to about 114 µM), for inactives: at the top dose activity change, negative = inhibition, actives largely listed as inhibitors | 390,000 compounds, 4.4% hits; also: % is scaled to controls: 0 for no effect and ±100 for the full control effect; nearly all actives have a fitted effect of over 50% in size
# GLS inh: blocks human kidney-isoform glutaminase activity; Potency, µM (titrated, usually from 45.5 µM), for inactives: top-dose activity change, negative = inhibition, hits mostly inhibitors; 410,000 compounds, 0.21% hits; AID 624170; GLS enzymatic activity, qHTS titration; also: % is scaled to controls: 0 for no effect and ±100 for the full control effect
#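 hKGA; 45 mM KH2PO4 pH 8.2 + 0.02% Tween-20; cpd via pin tool; 1 mM Gln soln; GluOx/HRP/Amplex Red; RT 30 min; fluor. t0 & final.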
# Active calls of the source: *; u = inconclusive; x = not tested or not shown; ! = not confirmed by another sample; [ ] = another dose, or the depositor's remark. An excerpt weighted towards active compounds, which were near 10% of everything screened. Calls follow the shape of the dose curve; as a rule, active = well fitted curve in the direction sought with a large enough effect; inconclusive = small, poorly fitted or top-dose-only effect, or another doubt; inactive = no such curve, though single readings can be large; an effect the other way counts as inactive or inconclusive. Potency is read from the fitted curve at half-maximal effect.
SMILES,BAZ2B block,HP1b binding inh,G9a inh,JMJD2A Tudor inh,GLS inh
Cn1cnnc1SC1CCCCC1NS(=O)(=O)c1ccccc1 (stereo unspecified),11%,32%,3%[59 µM],-10%,3%
Cc1ccc(S[C@@H](CCN2CC[C@H](NC(=O)OCc3ccccc3)CCC2=O)c2ccccc2)cc1,-8%,30%,x,25µM*,-3%
NS(=O)(=O)c1ccc(N=Nc2c(=O)[nH]n3c(=O)c4c([nH]c23)CCCC4)cc1,28µM*,-31%,x,-36%,u
CN(C)C(=S)Nc1ccc(N2CCOCC2)cc1,-1%,47%,x,-4%,38%
CCCCn1c(C)csc1=Nc1cccnc1,u,-15%,u,-33%,7%
Cc1cc(C)cc(Nc2ccc(C(=O)O)cc2N)c1,-6%,-4%,u,u,-27%
C=CCn1c(SCC(=O)c2ccc(O)c(O)c2)nnc1-c1cccc(OC)c1,50µM*,14%,-4%[0.501 µM],u,0%
Cc1cc(C)c(C(=O)CSc2nnc(C)s2)c(C)c1,16%,42%,40%,7%,15%
C/C(=N\Nc1nc2ccccc2[nH]1)c1ccc2c(c1)OCO2,u,u,u,40µM*,24%
Cc1sc(NC(=O)C2=COCCO2)nc1-c1ccc(F)cc1,-7%,-7%,79µM*,-8%,3%
O=C(NC(=S)Nc1ccccc1Br)c1ccc2c(c1)OCO2,-18%,12%,0%,-8%,1%
CN1C(=O)c2oc3ccccc3c(=O)c2C1c1cccnc1 (stereo unspecified),x,22%,x,-19%,-17%
COCC(C)n1c(C)cc(C(=O)CSc2nnc(N)s2)c1C (stereo unspecified),-35%,16%,6.3µM*,-25%,14%
CC1CC(C)CN(CCCNC(=O)c2ccc(N3CCCC3=O)cc2)C1 (stereo unspecified),0%,18%,7.9µM*,-12%,-1%
COc1ccc(-n2c(C)cc(-c3csc(N)n3)c2C)cc1,45µM*,u,8.9µM*,45µM*,13%
Cc1ccc(-c2cnc(C(O)c3cc(C)cc(C)c3)[nH]2)cc1 (stereo unspecified),x,x,x,x,2%
CCNC(=O)/C(C#N)=C/c1c(N2CCN(c3ccc(OC)cc3)CC2)nc2c(C)cccn2c1=O,35µM*,u,40µM*,20µM*,-28%
O=C(CN1C(=O)NC2(CCc3ccccc32)C1=O)Nc1ccc(Cl)cc1F (stereo unspecified),x,x,x,x,3%
O=C(O)c1cccc(N2C(=O)c3ccc4c5c(ccc(c35)C2=O)C(=O)N(c2cccc(C(=O)O)c2)C4=O)c1,u,1%,13%[12.7 µM],-28%,0%
Oc1ccc(C=NNc2ccccn2)c(O)c1,x,13%,x,20µM*,35%
N#Cc1nc(-c2ccc([N+](=O)[O-])cc2)oc1N1CCCCC1,6%,83%,-10%[2.33 µM],-8%,-8%
COc1ccc(N2CCN(C(c3cccs3)C(C)NS(=O)(=O)c3ccccc3)CC2)cc1 (stereo unspecified),25µM*,-35%,u,10µM*,-1%
CNc1ccc(/C=C\CCCO)cn1,x,x,x,x,1%
CC(C)(C)CC(C)(C)N1CNC(=S)NC1,-4%,31%,45µM*,-8%,-4%
CC1CCCN(C(=O)Cn2ncc3c([nH]c4ccccc43)c2=O)C1 (stereo unspecified),3%,22%,-4%[59 µM],-12%,0%
SMILES,BAZ2B block,HP1b binding inh,G9a inh,JMJD2A Tudor inh,GLS inh
CCOc1ccc2nc(NC(=O)Nc3ccccc3)sc2c1,1%,36%,-20%[59 µM],-22%,-3%
O=C(NCc1ccccc1)c1ccc(/C=N/O)nc1,56µM*,20%,10µM*,7.9µM*,33%
Cc1cc(C)c(S(=O)(=O)c2ccc(F)cc2C)c(Cl)n1,11%,45%,18%[2.33 µM],-2%,16µM*
Cc1ccc(-n2nc3c(=O)n(C(C)C(=O)NCCC4=CCCCC4)nc(C)c3c2C)cc1 (stereo unspecified),-25%,46%,13%[59 µM],45µM*,-2%
COc1ccccc1Cn1c(=S)[nH]c2cc(C(=O)NC(C)C)ccc2c1=O,6%,19%,5%,-4%,3%
Oc1cc(O)c2c(c1)O[C@H](c1ccc(O)c(O)c1)[C@@H](O)C2,0%,20%,28µM*!,-10%,76%
COc1cc(OC)c(-c2c3cc(O)c(=O)cc-3oc3cc(O)c(O)cc23)cc1OC,1.1µM*,-90%,10µM*,1.1µM*,-11%
Cc1ccc(CCNC(=O)C(C)n2nc(C)c3c(C)n(-c4ccccc4)nc3c2=O)cc1 (stereo unspecified),-12%,-2%,58%,-15%,-1%
Cc1cccc(NC(=O)CSc2nc(-c3cccs3)nc3cc(=O)[nH]n23)c1,79µM*,u,-38%[59 µM],u,u
O=C(CSc1nc(NS(=O)(=O)c2ccccc2)cc(=O)[nH]1)Nc1ccccc1Cl,u,20%,-17%,0%,-15%
O=C(c1ccc2c(c1)N(Cc1ccc(Cl)cc1)C(=O)c1ccccc1S2(=O)=O)N1CCCC1,-20%,27%,-34%[59 µM],-24%,3%
Cc1ccc(C(C)C)c(OCC(=O)Nc2ccc(S(=O)(=O)Nc3onc(C)c3C)cc2)c1,56µM*,0%,-15%[59 µM],-28%,12%
CN(Cc1ccccc1)C(=O)c1cc(-c2cccc(Cl)c2)on1,152%,118%,49%[59 µM],122%,8%
COCCN1C(=O)CCC1(C)C(=O)Nc1ccc2c(c1)OCCO2 (stereo unspecified),x,x,x,x,4%
C=CCNC(=O)C1CC(=O)N(c2ccc(OCc3ccccc3Cl)cc2)C1 (stereo unspecified),-7%,34%,35%[59 µM],-15%,4%
CCC(=O)Nc1ccc(-c2csc(C)n2)cc1,1%,9%,-2%,0%,22%
CCOc1ccc(CCNC(=O)c2ccc3c(Cl)c4c(nc3c2)CCCC4)cc1,-11%,16%,-42%[59 µM],-11%,0%
COc1ccc(NC(=O)N/C=C/c2ccco2)cc1,u,-17%,10µM*,u,5%
Cc1ccc(-c2nc3ccccn3c2C=O)cc1,-3%,14%,x,-13%,-9%
O=C1CCCN1c1ccc(C(=O)N(Cc2nnc(-c3ccccc3Cl)o2)C2CC2)cc1,7%,30%,13µM*,-10%,2%
COc1ccc(Br)cc1CNC(=O)CN1C(=O)c2cccnc2Oc2ccc(C)cc21,-3%,24%,8%[59 µM],u,-31%
C#CCOCCOCCOCCNc1nc(N2CCN(C(=O)[C@H](C(C)C)n3cc(CCO)nn3)CC2)nc(N2CCN(C(=O)[C@H]([C@@H](C)CC)n3cc(CCCCN)nn3)CC2)n1,-34%,28%,50µM*,-27%,6%
CCOc1ccc(N=C(C)C2=C(O)c3ccccc3C2=O)cc1,-11%,11%,u,-15%,5%
